Compound activity deposited in PubChem by National Center for Advancing Translational Sciences (NCATS).
Sm TGR inh: blocks Schistosoma mansoni thioredoxin glutathione reductase; AID 485364; purified TGR, DTNB reduction, TNB absorbance 405 nm; Q962Y6; hit rate 3% among 360,000; Potency, µM (top dose mostly 114 µM), for inactives: at the highest dose activity change, negative = inhibition, most hits filed as inhibitors; active = well fitted inhibition curve with a large enough effect; inconclusive = small, poorly fitted or top-dose-only effect; inactive = no such curve, though single readings can be large or run the other way; also: % is scaled to controls: 0 for no effect and ±100 for the full control effect; nearly all actives have a fitted effect of over 60% in size
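First, TGR (20 nM dispensed) and NADPH were mixed with compound. Second, a 15 min room-temperature incubation followed. Third, further NADPH and then DTNB were added to start the reaction. Finally, TNB absorbance was monitored kinetically.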
SARS PLpro yeast: blocks SARS-CoV papain-like protease in a yeast assay | S. cerevisiae expressing SARS-CoV PLpro, growth rescue | hit rate 0.19% among 330,000 | Potency, µM (series often up to 32.9 µM), for the others: at the highest dose activity, positive = growth rescue, most hits filed as activators | AID 485353; calls by dose curve; also: 0% is about no effect; nearly all actives have a fitted effect of over 55% in size
* marks the source's active call; other numbers are inactive results; u = inconclusive; x = not tested or not shown; [ ] = another dose, or the depositor's remark. Sampled rows, rich in hits. Any-hit rate of the full collection: about 3%. Potency is read from the fitted curve at half-maximal effect.

SMILES	Sm TGR inh	SARS PLpro yeast
COc1ccccc1CN=Cc1[nH]c2ccc(Br)c(Cl)c2c1O	11µM*	-34%
CC(=O)c1ccc(N2CCN(c3ncnc4c3c(-c3ccccc3)cn4-c3ccc(Cl)cc3)CC2)cc1	3%	x
O=C(O)c1ccc(-c2ccccc2)[nH]c1=O	-8%	4%
CC(C)CC(=O)Nc1nnc(S(=O)(=O)N(CC(C)C)c2ccccc2)s1	8%	x
NC(=O)[C@@H]1[C@@H]2C(=O)N(c3ccc(F)cc3)C(=O)[C@@H]2[C@H]2C=Cc3ccccc3N21	32µM*	0%
COc1ccc(-c2nc3ccccc3c(=O)n2O)cc1	12%	-1%
CC(=O)c1cccc(NC(=S)NC(=O)c2ccc(Cl)cc2)c1	-20%	12%
O=C1c2ccccc2NC(c2ccco2)N1O (centres undefined)	50µM*	-4%
O=C(CCl)Nc1ccccc1C(=O)c1ccccc1	35µM*	3%
Cc1ccc(CNCc2c(C(=O)O)c(C)n(Cc3ccc(C)cc3)c2C)cc1	-6%	x
COc1cccc(OCc2cc(=O)n3c(-c4ccccc4)csc3n2)c1	-8%	x
COc1ccc(-c2nnc3ccc(SCC(=O)Nc4cc(C)on4)nn23)cc1	7%	1%
NS(=O)(=O)c1ccc(N=Nc2ccc(O)c3ncccc23)cc1	56µM*	4%
COc1ccc(NC2CC(=O)N(c3ccc(C(=O)O)cc3)C2=O)cc1 (centres undefined)	-33%	0%
FC(F)(F)c1ccc(C2Nc3cccc4cccc(c34)N2)cc1	20µM*	-5%
COc1ccc(OCC(=O)Nc2nc(-c3ccc(Br)cc3)ns2)cc1	8%	x
FC(F)(F)C1=Nc2cccc3cccc(c23)N1	18µM*	0%
COc1ccc(-c2cc(C(=O)OC(C)C(=O)c3ccccc3)c3cccc(Cl)c3n2)cc1 (centres undefined)	5%	x
Cc1ccc(O)c(/C=N/NC(=O)c2[nH]ncc2Br)c1	-6%	-2%
COc1ccc(Cl)cc1C(Nc1cccnc1)c1ccc2cccnc2c1O (centres undefined)	0.1µM*	-8%
CCCOc1cccc(C2C(C(=O)c3ccc(C)o3)=C(O)C(=O)N2c2nc(C)c(C(C)=O)s2)c1 (centres undefined)	35µM*	6%
CCN1C(=O)[C@H]2[C@@H](c3ccc(-c4cccc(Cl)c4)c(OC)c3)N[C@@](Cc3ccccc3)(C(=O)OC)[C@H]2C1=O	28µM*	-1%
CC(=O)NC(c1cc(Cl)c2cccnc2c1O)C1CC1 (centres undefined)	-19%	u
O=C(Nc1c2c(nn1-c1ccc(F)cc1)CS(=O)(=O)C2)c1ccc(Br)o1	-4%	4%
Cc1ccc(SCC(=O)OCC(=O)N2CCN(C(=O)c3ccco3)CC2)c(C)c1	45µM*	-2%
SMILES	Sm TGR inh	SARS PLpro yeast
COc1ccc(C(=O)Nc2c(C)csc2C(=O)O)cc1	15%	0%
CC(C)(C)C1CCc2c(sc(NC(=O)C3c4ccccc4Oc4ccccc43)c2C(N)=O)C1 (centres undefined)	-2%	x
CCOC(=O)c1ccc(N2CN(CC)CNC2=S)cc1	-2%	10µM*
N#C/C(=C\c1ccc(O)c(O)c1)S(=O)(=O)c1ccccc1	45µM*	6%
Cc1cc(-c2csc(NC(=O)c3ccc(=O)n(C)n3)n2)c(C)n1CC1CCCO1 (centres undefined)	35µM*	-4%
CCn1c(=S)[nH]c2scc(-c3cccs3)c2c1=O	-7%	-3%
CC(C)(O)C#Cc1ccc(C(=O)N2CCCC(CNS(=O)(=O)c3cccs3)C2)o1 (centres undefined)	11µM*	-2%
CCOC(=O)c1c(S(=O)(=O)N2CCC(C(=O)Nc3ccc(OCC)cc3)CC2)c(C)n(C)c1C	-1%	x
Cc1ccc(C(=O)CSc2nnc3ccc4ccccc4n23)cc1	-7%	x
C=CCOc1ccc(C2=NOC(C(=O)Nc3ccc4c(c3)OCCO4)C2)cc1OC (centres undefined)	u	1%
CC(C)c1cnc2c(c1SCC(=O)Nc1cccc([N+](=O)[O-])c1)c(=O)n(C)c(=O)n2C	7%	x
CCOC(=O)NC(=O)CSc1nnc(C2CC2)n1Cc1ccco1	-30%	1%
Oc1ccccc1C1=Nc2nc3ccccc3n2C(c2ccccc2)C1 (centres undefined)	10µM*	-14%
CCCN1CCC(=O)N([C@H](CSc2ccccc2)CC(C)C)CC1	u	5%
CCc1c(C)nc2nncn2c1NCc1ccccc1	-4%	x
CC(C)(C)C(=O)NC(=S)Nc1cccc(C(=O)O)c1	15%	0%
Cc1ccc(Cl)c(NC(=O)CCl)c1Cl	32µM*	2%
Cc1ccc(NC(=O)C2CCCN(C(=O)c3cnn(-c4ccc(F)cc4)c3-n3cccc3)C2)c(Cl)c1 (centres undefined)	2%	x
Cc1cc(C)c2cc(CN(Cc3ccco3)C(=O)NCc3ccccc3)c(=O)[nH]c2c1	50µM*	7%
Cc1nc(-c2ccccc2)sc1-c1ccc(SCC(=O)NCc2ccc(F)cc2)nn1	6%	x
Cc1oc2ccc(O)c(CN3CCN(C)CC3)c2c1C(=O)Nc1cccc(C(F)(F)F)c1	2%	x
Cc1onc(-c2ccccc2)c1C(=O)N(Cc1ccco1)Cc1cccs1	18µM*	-1%
O=C(O)c1ccc(S(=O)(=O)N[C@@H](Cc2ccc(O)cc2)C(=O)O)cc1	45µM*	3%
Cc1ccc2c(CNCCc3ccccc3)c(C(=O)O)n(Cc3ccccc3C)c2c1	-8%	x
O=C(C1=C(O)C(=O)N(CCN2CCOCC2)C1c1ccc([N+](=O)[O-])cc1)c1cc2ccccc2o1 (centres undefined)	u	-3%
SMILES	Sm TGR inh	SARS PLpro yeast
CN(CCCC1CCCC1)C(=O)CC1C(=O)NCCN1Cc1ccc(F)cc1 (centres undefined)	28µM*	13%
Cc1ccc(CN(C(=O)COc2ccc(Cl)c(C)c2)C2CCS(=O)(=O)C2)o1 (centres undefined)	-32%	x
Cc1c(C)n(Cc2ccccc2)c2ncnc(N)c12	0%	4%
Cc1ccc[n+](-c2nc([O-])sc2C=O)c1	-15%	1%
O=C(c1ccco1)[C@@H]1[C@@H]2C(=O)N(c3ccc(F)cc3)C(=O)[C@@H]2C2c3ccccc3C=CN21 (some centres undefined)	22µM*	u
CC1CCCCN1CC(=O)c1c[nH]c2ccccc12 (centres undefined)	-31%	-3%
CN(Cc1ccccc1)C(=C(Cl)Cl)/C(=C1/NCCN1C)[N+](=O)[O-]	-16%	1%
Cc1cccc(Cn2c(COc3ccc(Cl)cc3)nc3ccccc32)c1	-2%	x
CCS(=O)(=O)N1CC(=O)N(c2ccc(Cl)cc2C)C(C)(C(=O)NC2CCCCC2)C1 (centres undefined)	0%	x
CN1CCN(C(CNC(=O)C(=O)Nc2ccccc2C#N)c2ccc3c(c2)OCO3)CC1 (centres undefined)	11%	x
CC(C)(C)N(NC(=O)Nc1ccc(F)cc1)C(=O)c1ccccc1	6%	-10%
CCn1c(C)cs/c1=N\S(=O)(=O)c1ccccc1	4%	8%
O=C1CSC(c2cn(-c3ccccc3)nc2-c2cccs2)N1Cc1ccccc1 (centres undefined)	-18%	7%
Cc1[nH][nH]c(=O)c1C(c1ccc(-c2ccc(C(=O)O)cc2)o1)c1c(C)[nH][nH]c1=O	16µM*	-2%
